Laboratory results as given in paper PMC8769072, “Proteome‐scale mapping of binding sites in the unstructured regions of the human proteome” (Molecular Systems Biology, 2022).

Biological target: AP2B1 700-937, P63010
Sequence (P63010 700-937): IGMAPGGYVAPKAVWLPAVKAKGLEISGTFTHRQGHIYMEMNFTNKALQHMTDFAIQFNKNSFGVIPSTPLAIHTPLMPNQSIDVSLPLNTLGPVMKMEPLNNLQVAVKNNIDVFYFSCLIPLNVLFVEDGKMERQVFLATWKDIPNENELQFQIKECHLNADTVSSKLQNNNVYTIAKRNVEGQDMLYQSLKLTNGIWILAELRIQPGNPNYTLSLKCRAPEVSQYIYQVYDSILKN

Selected by phage display, active:
PEWEVAAPWGSVGPGA [GPR179, Q6PRD1] confidence 2
SWAAFGDQQATESHHR [AFTPH, Q6ULP2] confidence 3
FTKVEHWSSFAALPWG [SLC35F4, A4IF30] confidence 2
SANADFANFDAFGQSS [AGFG1, P52594] confidence 3
DPGAMEPWALPTWHSW [TSPOAP1, O95153] confidence 2
TESWMSPLAWLEKGVN [SPAG5, Q96R06] confidence 2
APPFPQSTFTPWASWV [SPATA31E1, Q6ZUB1] confidence 3
LSHLGQVEPVPWADAF [ANKRD11, Q6UB99] confidence 2
PWVPNWELGEPPGNAP [ZNF831, Q5JPB2] confidence 3
ITAWEAGWNVTNAIQG [SLC32A1, Q9H598] confidence 3
WPASWGFPDASSTVPS [Q96NJ1] confidence 2
TQAQAALNFGWAFSWL [C12orf71, A8MTZ7] confidence 2
NSISEPKGNPLAWQAF confidence 3
EERLRGWEAFLNAPEA [HTATSF1, O43719] confidence 2
RGVEWAAFGRDLFLAS [ELP2, Q6IA86] confidence 3
TGQDIAPRDSPEWVAF [FRMPD1, Q5SYB0] confidence 3
DSDGHTDAFVAYFADG [BBS5, Q8N3I7] confidence 2
AEPFSSSSPTPLFPWF [KMT2A, Q03164] confidence 2
PWTAFPKPSNSQPTSP [CGNL1, Q0VF96] confidence 3
WSHWEDSALPPPSLRP [RHBDD3, Q9Y3P4] confidence 3
ASSPVNWAAPWANAMN [TEX13C, A0A0J9YWL9] confidence 3
WTAWEADALFMQRDVY [ZNF532, Q9HCE3] confidence 3
VAAGWWAFAPPALQVL [SLCO4A1, Q96BD0] confidence 2
MGGAAASWAGWAVTGV [SCYL1, Q96KG9] confidence 3
TVGKNHEWNWAFVAFT [SLC9A2, Q9UBY0] confidence 2
FDWSSFKPMGFEVSFL [ZNF292, O60281] confidence 2
AGLGGPVDFSDLPWPL [ARNTL, O00327] confidence 2
WQAFESQPAAPAVPMN confidence 2
VPVWEPQDWQQQLVNI [NTHL1, P78549] confidence 3
ESFGGGFADFSTLSKV [EPS15, P42566] confidence 3
EWLYGGPWDVHVHSDL [FIP1L1, Q6UN15] confidence 2
SQEDWTTFTHDRIRQL [INPPL1, O15357] confidence 2
NPGLSWTDWPEPSLLE [PHF7, Q9BWX1] confidence 3
MSGWAEGPRMLSWAPF [TSPO2, Q5TGU0] confidence 3
WDVPAWESTQHPWPVA [ZNF786, Q8N393] confidence 4
SWEAFDSHGQESSGQL [F8A3, P23610] confidence 2
HERDPWYSWDQPGLRL [NDUFB8, O95169] confidence 3
ELLTVPDGWKEPAFSK [KRR1, Q13601] confidence 3
EKSPTDWALFTYEGNS [DBNL, Q9UJU6] confidence 2
WGEPWGEPSTPATTVD [TNRC6A, Q8NDV7] confidence 2
NFADFSQFEVFAASNV [REPS1, Q96D71] confidence 3
EATEEGWASFSAELSH [OBSCN, Q5VST9] confidence 4
EPSTTPNNWADFSSTW [ITSN1, Q15811] confidence 4
LNSPAWEASGLHWSSL [GNAS, P84996] confidence 3

Biological target: ANKRA2 142-313, Q9H9E1
Sequence (Q9H9E1 142-313): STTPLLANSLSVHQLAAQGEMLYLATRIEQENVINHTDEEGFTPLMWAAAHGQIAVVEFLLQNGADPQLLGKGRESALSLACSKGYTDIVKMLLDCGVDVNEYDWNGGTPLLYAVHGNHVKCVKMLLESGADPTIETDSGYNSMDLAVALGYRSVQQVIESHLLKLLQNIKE

Selected by phage display, active:
QASLQAMSLPELSGAL [ANKS3, Q6ZW76] confidence 2
AAKPSLPALDPMSMLF [TSHZ3, Q63HK5] confidence 3
PGTLLPTPGLPQFPSA [OTP, Q5XKR4] confidence 2
LPNLPNLNLNLPAPHI [GORASP2, Q9H8Y8] confidence 2
MPPSQLQLPTLPLVMV [FOXP3, Q9BZS1] confidence 2
DSALSLPPLSLPHPHP [NTM-AS1, Q6ZSK4] confidence 3
YTSPSLPNISLGLQAT [HDAC5, Q9UQL6] confidence 4
AESSQAVMSLPKLQQV [ZNF362, Q5T0B9] confidence 4
VFPRPVLPSLTVSRVI [C16orf46, Q6P387] confidence 4
EEEMEVPVLPKISLPI [NUP153, P49790] confidence 2
ALLLPDLSLHVPPGGA [ZNF513, Q8N8E2] confidence 2
VELPALPSLPTLPTLP [PRX, Q9BXM0] confidence 2
EKPVPTLPQFTMGPNV [EFNA3, P52797] confidence 3
PQPKLPYLPTFPFSMP [NOBOX, O60393] confidence 2
NLRLPSLDEQVIPARL [Q5PR19] confidence 2
SMLKLPDLPQNSVKLQ [KIAA0586, Q9BVV6] confidence 3
VGLPLPPTLPSLIPFI [SALL1, Q9NSC2] confidence 2
MSARPSLPPLPAKPAG [SERTAD4-AS1, Q5TG53] confidence 2
